Bioassay records (PubChem BioAssay)
NALP1 yeast inh – NALP1 inhibition | S. cerevisiae NALP1/ASC/caspase-1 growth, X-gal OD620, 72 h | inhibition, % at 10 µM | 280,000 tested, 0.61% active; in the data active = inhibition mostly above about 24%, no sharp cut-off; inactive = mostly below about 32%
Hsp70 act – transcriptional activators of Hsp70; HeLa Hsp70 promoter luciferase reporter, luminescence; scaled: vehicle 0, proteasome-inhibitor control 100%; activation, % at 10 µM; 200,000 tested, 0.04% active;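 active = activation above the mean across all tested compounds plus 3 SD, cutoff set per campaign, cut at about 5.5% in these data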;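 also: 100% = MG132 at 30 µM as the positive control and 0% = DMSO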
HSF1 activator – increases HSF-1 driven luciferase reporter signal; 300,000 tested, 1.7% active; activation, % at 9 µM; NIH3T3-HGL HSF-1 luciferase reporter, MG132, 8 h; 100% = twice DMSO control signal;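 active = mean replicate activation of at least 50% with a set share of replicates each reaching 50%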;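 also: 0% = median of the neutral control wells and 100% = twice that signal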
pCIP destab – compounds decreasing mouse p/CIP protein stability; Q05BA5; F442A p/CIP-EGFP cells, EGFP fluorescence, 16 h; decrease of EGFP signal, % at 10 µM; 290,000 tested, 0.01% active; AID 1984;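 active = EGFP signal decrease of at least 30% at 10 µM or well 3 SD below plate mean, unless failing retest; inactive = the rest, including hits failing retest or dose response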
Target sequence (Q05BA5 1-1403): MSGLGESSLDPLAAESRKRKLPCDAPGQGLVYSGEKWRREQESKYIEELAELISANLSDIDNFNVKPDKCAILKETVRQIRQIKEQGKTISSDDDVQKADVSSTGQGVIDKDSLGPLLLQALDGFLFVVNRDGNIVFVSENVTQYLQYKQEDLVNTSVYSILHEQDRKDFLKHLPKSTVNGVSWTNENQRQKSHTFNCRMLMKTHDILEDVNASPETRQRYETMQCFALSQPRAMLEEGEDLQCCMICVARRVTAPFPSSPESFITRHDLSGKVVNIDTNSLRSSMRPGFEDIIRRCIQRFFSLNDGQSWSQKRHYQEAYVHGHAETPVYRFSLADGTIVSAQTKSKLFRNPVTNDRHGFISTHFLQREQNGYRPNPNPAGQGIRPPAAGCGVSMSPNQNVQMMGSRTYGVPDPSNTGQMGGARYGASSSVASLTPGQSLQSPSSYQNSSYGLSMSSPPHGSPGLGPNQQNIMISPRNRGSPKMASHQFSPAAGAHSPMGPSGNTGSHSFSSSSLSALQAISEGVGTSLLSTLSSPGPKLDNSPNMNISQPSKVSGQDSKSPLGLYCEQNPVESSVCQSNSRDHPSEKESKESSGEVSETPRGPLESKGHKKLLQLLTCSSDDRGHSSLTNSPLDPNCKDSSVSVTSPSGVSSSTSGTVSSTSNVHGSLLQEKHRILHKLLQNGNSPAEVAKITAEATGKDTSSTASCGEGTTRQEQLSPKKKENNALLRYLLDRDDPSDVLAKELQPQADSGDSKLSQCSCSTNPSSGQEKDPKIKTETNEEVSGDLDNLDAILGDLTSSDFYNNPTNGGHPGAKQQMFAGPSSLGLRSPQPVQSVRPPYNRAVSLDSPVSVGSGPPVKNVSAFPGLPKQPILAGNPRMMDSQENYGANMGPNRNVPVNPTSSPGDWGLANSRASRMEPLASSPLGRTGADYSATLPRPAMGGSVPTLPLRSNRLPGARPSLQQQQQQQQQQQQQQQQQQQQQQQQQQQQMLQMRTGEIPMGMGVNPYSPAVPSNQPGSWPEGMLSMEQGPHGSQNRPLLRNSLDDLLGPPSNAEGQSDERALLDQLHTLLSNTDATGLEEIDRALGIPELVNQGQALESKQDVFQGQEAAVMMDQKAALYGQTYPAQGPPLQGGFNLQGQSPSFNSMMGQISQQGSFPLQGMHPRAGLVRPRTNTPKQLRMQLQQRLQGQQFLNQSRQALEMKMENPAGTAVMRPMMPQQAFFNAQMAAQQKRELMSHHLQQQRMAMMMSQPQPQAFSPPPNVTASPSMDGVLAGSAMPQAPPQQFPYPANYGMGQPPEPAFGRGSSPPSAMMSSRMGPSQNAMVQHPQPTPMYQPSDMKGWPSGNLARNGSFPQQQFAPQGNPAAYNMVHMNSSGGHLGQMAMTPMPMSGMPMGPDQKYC
HSP90 refold inh – blocks HSP90-mediated luciferase refolding in reticulocyte lysate; Rabbit reticulocyte lysate, luciferase refolding luminescence, 3 h; 290,000 tested, 0.91% active; inhibition, % at 5.6 µM;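 active = inhibition above the screen-wide mean plus 3 SD, computed separately per campaign, cut at about 16% in these data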;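 also: 0% = DMSO wells and 100% = 60 µM geldanamycin wells; inhibitors lower the luminescence because luciferase stays unfolded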
HSF1 inhib – HSF1 inhibition. NIH3T3-HGL HSE-luciferase, MG132-induced, luminescence 8 h; hits give low values. activity change, negative = inhibition, % at 7.5 µM (by protocol). 300,000 tested, 0.77% active. AID 2098;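 active = more than half of replicate wells show activity change below -50%, luminescence cut by over half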;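 also: luciferase reports HSF-1 transcriptional activity via heat shock element; 0% = median of DMSO wells and -100% = zero luminescence signal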
HSP90 inh confirm – HSP90 inhibition, confirmation assay; shares compounds with HSP90 refold inh; inhibition, % at 5.9 µM; 2,300 tested, 64% active; rabbit reticulocyte lysate, luciferase refolding luminescence, 3 h; in the data active = inhibition above about 18%;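 also: 0% = vehicle wells and 100% = reference inhibitor wells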
luciferase ctr – firefly luciferase inhibition, HSP90 counter-screen; shares compounds with HSP90 refold inh; purified native firefly luciferase, luminescence; inhibition, % at 5.9 µM; 2,300 tested, 48% active; AID 1847;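 active = inhibition above the mean inhibition of all tested sample wells plus 3 SD, cut at about 10% in these data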;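 also: 0% = DMSO with luciferase and 100% = wells lacking luciferase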
Numbers without * were called inactive; . = no result given. In the library only some 3.8% were active in any assay of this set; here they are far more common.

SMILES	NALP1 yeast inh	Hsp70 act	HSF1 activator	pCIP destab	HSP90 refold inh	HSF1 inhib	HSP90 inh confirm	luciferase ctr
Cc1ccc2nc(NC(=O)c3ccccn3)sc2c1	-14	0	-25	-5	61*	-5	94*	88*
CS(=O)(=O)c1ccc(C(=O)Nc2ccc(N3CCOCC3)cc2)c(Cl)c1	-4	0	12	-6	-3	-2	.	.
CCOC(=O)c1ccc(NC(=O)c2ccc[n+]([O-])c2)cc1	11	.	-22	-6	2	-1	.	.
Cn1c2ccccc2c(=O)c2ccc(C#CC3(O)CCCCC3)cc21	8	.	-66	-8	59*	-65*	66*	65*
O=C(Nc1ccccc1)C1=C[C@@H](C2CCCCC2)C[C@@H](OCCCCO)O1	5	0	-43	3	26*	-41	35*	28*
COc1ccc(-n2nc([N+](=O)[O-])c(=NCCCN3CCCC3=O)n2O)cc1	7	0	-5	6	-1	-6	.	.
CCOC(=O)Nc1cc(C(=O)OCC)c(C)nc1C	20	0	22	4	27*	6	3	-3
O=C(O)c1cccc(NC(=O)c2ccc3c(c2)C(=O)N(C2CCCCC2)C3=O)c1	10	.	-4	-1	9	-6	.	.
CCCCN1C(C)=CC(=C2C(=O)c3ccccc3C2=O)C=C1C	7	0	-18	-4	17*	-1	43*	31*
COc1cc(/C=N/Nc2ccc(Cl)c(C(=O)O)c2)ccc1OC(=O)c1cccs1	-7	0	.	6	21*	.	61*	-24
Cc1ccc(S(=O)(=O)N2CCN(CC(=O)N(CC(C)C)c3c(N)n(CC(C)C)c(=O)[nH]c3=O)CC2)c(C)c1	28	0	-6	3	2	-7	.	.
Cc1cc(C)cc(Oc2coc3cc(OC(=O)c4cccs4)ccc3c2=O)c1	-4	0	2	2	-5	2	.	.
O=C(Nc1ccccc1NC(=O)c1csnn1)c1csnn1	2	0	-59	2	-2	-46	.	.
CC(=O)CSc1nnc(-c2ccc3c(c2)OCO3)o1	-8	0	0	5	18*	2	37*	5
O=C(CCN1C(=O)/C(=C/c2cccs2)SC1=S)Nc1ccc(O)cc1	14	.	15	-14	0	11	.	.
Cc1nc(NC(=O)c2ccccc2)sc1-c1csc(Nc2ccc(C(=O)O)cc2)n1	.	.	21	2	31*	24	8	-26
O=C(COc1ccc(CO)cc1)Nc1ccc(F)cc1	22	0	23	-10	-2	9	.	.
Nc1cccc2c1C(=O)N(C(=O)/C=C/c1ccc(F)cc1)C2=O	9	0	61*	1	28*	44	12	-13
CC(OC(=O)CNC(=O)C12CC3CC(CC(C3)C1)C2)C(=O)Nc1ccc(S(N)(=O)=O)cc1 (configuration not stated)	14	0	-6	-10	1	3	.	.
CCOc1ccccc1NC(=O)CCS(=O)(=O)c1ccc2c(c1)CC(C)N2C(C)=O (configuration not stated)	10	.	10	-4	0	1	.	.
O=C(O)c1ccc(N/N=C/c2cc(Br)cs2)cc1	-10	.	-38	-12	50*	-34	70*	71*
Cc1cccc(C)c1N(CC(=O)NCc1ccccc1)C(=O)c1csnn1	23	.	-1	2	-4	4	.	.
OCCNc1nc(N2CCN(c3ccccc3)CC2)nc2ccccc12	-1	.	-7	-11	-1	-10	.	.
CCOC(=O)C1CCN(C(=O)CNC(=O)Cn2c(C)cc3ccccc3c2=O)CC1	4	.	3	-1	-2	-4	.	.
COc1ccc2nc(NC(=O)c3ccccc3F)sc2c1	17	.	41	2	18*	29	38*	31*
SMILES	NALP1 yeast inh	Hsp70 act	HSF1 activator	pCIP destab	HSP90 refold inh	HSF1 inhib	HSP90 inh confirm	luciferase ctr
O=C(Cn1cc(C(=O)c2ccco2)c2ccccc21)NC1CC1	-12	0	2	6	25*	0	-9	-11
C=CCN1C(=O)/C(=C\c2ccc(Oc3nc(N4CCOCC4)nc(N4CCOCC4)n3)c(OC)c2)SC1=S	6	0	-9	-1	39*	-6	10	0
COc1cc2c(cc1OC)C(NC(=O)C(F)(F)F)CNC2=O (configuration not stated)	3	0	-21	-6	-1	1	.	.
O=[N+]([O-])c1ccc(O)c(N=Cc2sc3ccccc3c2O)c1	30	0	-45	-1	21*	-32	-2	-10
CC1CCC/C(=N/Nc2nc3ccccc3s2)C1 (configuration not stated)	23	0	-29	9	47*	-22	25*	12*
O=C(Nc1ccc(N2CCOCC2)cc1)c1cnsn1	17	0	-41	8	71*	-38	83*	76*
Cc1ccc(OCC(=O)Nc2ccc3c(c2)C(=O)N(CCC(=O)O)C3=O)cc1	2	.	-1	-4	-3	1	.	.
COc1cccc(NC(=O)CN2C(=O)c3cccnc3Oc3ccc(Cl)cc32)c1	10	.	36	0	-3	12	.	.
CC(Oc1ccc2c(c1)oc(=O)c1ccccc12)C(=O)NC(Cc1c[nH]c2ccc(O)cc12)C(=O)O (configuration not stated)	11	.	-10	8	47*	1	-2	-5
N#CC(C#N)=c1ccc2c(c1)NC1(CCCCC1)N=2	-7	0	8	-40	52*	1	7	1
COc1ccc(C(CNC(=O)Cc2cccs2)N(C)C)cc1 (configuration not stated)	23	.	4	-3	0	8	.	.
Cc1ccccc1NC(=S)NNC(=O)c1csc2c1CCC(C)C2 (configuration not stated)	7	0	-76	8	67*	-69*	61*	52*
COc1ccc(-c2nn(-c3ccccc3F)cc2CNCCn2nc(C)cc2C)cc1	4	0	-15	1	5	6	.	.
O=C(Nc1ccnn1C1CCN(Cc2c(F)cccc2Cl)CC1)C1CCCC1	18	.	-35	9	-2	-19	.	.
Cc1nc(N)sc1-c1csc(Nc2ccccc2)n1	1	0	-3	-3	26*	-4	-5	-16
O=C(CN1CCN(S(=O)(=O)c2ccc(Br)cc2)CC1)N/N=C/c1ccccc1C(=O)O	0	.	18	-8	-6	0	.	.
COC(=O)c1sc(NC(=O)CSc2nnnn2-c2cccc(OC)c2)nc1C	-9	0	-2	27	20*	-2	1	-7
COc1cc(/C=N/NC(=O)c2cc(-c3cccn3C)n[nH]2)cc(OC)c1OC	-1	0	-18	-20	2	-7	.	.
Cc1ccc(S(=O)(=O)/C(=C\N(C)C)c2cnc(Cl)s2)cc1	5	0	2	-18	-2	3	.	.
COc1cccc(NC(=O)N2CCc3ccccc3C2)c1	14	.	7	-4	21*	12	3	-15
CC(=O)Nc1ccc(NC2=C/C(=N/S(=O)(=O)c3cccs3)c3ccccc3C2=O)cc1	10	-1	-94	5	55*	-95*	67*	-8
